Source: ChEMBL document CHEMBL3433997, “St. Jude Leishmania screening dataset” (2016)

These compounds were tested against Solute carrier family 2, facilitated glucose transporter member 1 (Homo sapiens) (UniProt P11166) (assay: ST_JUDE_LEISH: Cytotoxicity at 2uM final concentration against transgenic Leishmania Mexicana promastigotes LmGLUT1 that are glucose transport deficient and complemented with the human glucose transporter GLUT1. Activity is measured by DNA content using SYBR green in vitro).
Solute carrier family 2, facilitated glucose transporter member 1 (Homo sapiens), sequence (P11166 whole entry): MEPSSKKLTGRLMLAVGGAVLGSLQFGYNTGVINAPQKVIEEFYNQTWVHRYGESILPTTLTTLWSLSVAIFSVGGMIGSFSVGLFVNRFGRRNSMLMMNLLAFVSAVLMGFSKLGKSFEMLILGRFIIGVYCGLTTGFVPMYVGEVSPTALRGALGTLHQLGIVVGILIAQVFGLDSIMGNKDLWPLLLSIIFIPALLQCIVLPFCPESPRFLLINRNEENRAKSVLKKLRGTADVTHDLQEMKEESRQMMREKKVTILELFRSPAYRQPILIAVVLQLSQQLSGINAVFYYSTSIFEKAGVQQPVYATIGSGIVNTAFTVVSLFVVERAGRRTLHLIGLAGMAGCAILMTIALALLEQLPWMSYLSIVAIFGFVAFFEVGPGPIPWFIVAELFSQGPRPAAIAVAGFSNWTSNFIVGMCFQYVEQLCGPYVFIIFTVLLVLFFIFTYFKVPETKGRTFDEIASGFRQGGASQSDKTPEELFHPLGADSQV
Type: functional
`COc1ccc(NC(=O)Nc2cccc(-c3cccc(-c4nc5ccccc5[nH]4)c3)c2)cc1` was tested, and the inhibition was -1.96%.
Compound `CN(Cc1ccc(C#N)cc1)C1CCN(c2cc(NC(=O)c3cccc(F)c3)ccn2)CC1` has an inhibition of -1.86%.
Compound `CN(C)c1cccc2c1nc(-c1ccco1)n2CC1CCCN1` (stereo not given) has an inhibition of -1.97%.
Compound `COc1ccc(S(=O)(=O)N(CC(=O)NN=C(C)c2cccs2)c2cc(C)cc(C)c2)cc1OC` has an inhibition of 0.78%.
Compound `CCOc1cc(Br)c(C(C)NC(=O)c2cccc(OC)c2)cc1OCC` (stereo not given) has an inhibition of 0.82%.
For `CC(=O)Nc1ccc(CN(Cc2ccc(C)cc2)Cc2cccc(Oc3ccccc3)c2)cc1`, the inhibition was 2.75%.
`O=C(/C=C/c1ccc(Cl)c(Cl)c1)N1CCC(CCCN2CCC(c3c[nH]c4ccccc34)CC2)CC1` showed an inhibition of 70.7%.
`CN1CCN(CC(=O)Nc2cccc(-c3ccc(-c4nc5cc(F)ccc5[nH]4)s3)c2)CC1` was tested, and the inhibition was 7.26%.
`COc1ccc(CNCc2ccc(-c3ccc(CNCCc4ccccc4)cn3)cc2)cn1` showed an inhibition of 0.68%.
`Nc1nc(N)c2c(ccc3c2ncn3Cc2ccccc2)n1` gave an inhibition of 12.9%.
`O=c1cc(NCCCNCc2[nH]c3cc(Cl)ccc3c2Cl)[nH]c2ccccc12` was tested, and the inhibition was 5.19%.
With `O=C(/C=C/c1ccc(Cl)c(Cl)c1)NCCCCCN1CCCC(CNC(=O)Nc2ccc(Oc3ccccc3)cc2)C1` (stereo not given) the inhibition was -0.78%.
Work on `Nc1c2c(nc3ccc(C(=O)Nc4cc(I)c(O)c(I)c4)cc13)CCCC2` yielded an inhibition of 1.22%.
Work on `CC1(C)[C@H]2CC[C@@H](CNc3nc(NCCc4c[nH]cn4)nc(Nc4ccc(Oc5ccccc5)cc4)n3)[C@@H]1C2` yielded an inhibition of 1.23%.
For `OC1(c2ccc(Br)cc2)CCN(C2CCN(Cc3ccccc3)CC2)CC1`, the inhibition was 5.8%.
`CC(C)c1cc(N)c2cc(NC(=O)COCC(=O)Nc3ccc4nc(C(C)C)cc(N)c4c3)ccc2n1` was tested, and the inhibition was 5.18%.
`CCCCCCN1CCCN(Cc2cccc(NC(=O)c3cc4ccccc4s3)c2)CC1` gave an inhibition of 2.73%.
Work on `C[C@@H](NC(=O)c1nn(-c2ccc(Cl)cc2)c(=O)c2ccccc12)C(C)(C)C` yielded an inhibition of 1.61%.
For `CC(=O)Nc1ccc(C(=O)NC2CCN(c3ccnc4cc(Cl)ccc34)CC2)cc1`, the inhibition was 0.22%.
For `Cc1[nH]c(C)c(-c2csc3ccccc23)c(=O)c1Cl`, the inhibition was 5.32%.
`Cc1ccc(NC(=O)c2ccc(Cl)cc2)cc1-c1ccc(C(=O)Nc2ccncc2)cc1` was tested, and the inhibition was -1.61%.
For `CCc1cc(Br)c(CNCCCNc2cc(=O)c3ccccc3[nH]2)s1`, the inhibition was 0.41%.
`Nc1nc(N)c2c(ccc3c2ccn3CCCC(F)(F)F)n1` was tested, and the inhibition was 14.2%.
`Cc1[nH]c(C)c(-c2cccc(-c3ccc(OC(F)(F)F)cc3)c2)c(=O)c1Br` was tested, and the inhibition was 1.89%.
`O=C(Nc1ccc(C(F)(F)F)cc1)c1ccc(S(=O)(=O)NCC2CCCN(CC3CCCCC3)C2)cc1` (stereo not given) showed an inhibition of 2.94%.
Work on `N#Cc1ccc(-c2ccc(C(=O)NCCCCN3CCC(c4ccncc4)CC3)cc2)cc1` yielded an inhibition of 1.06%.
`N=C(N)Nc1nc(-c2ccc(NC(=N)N3CCC[C@H]3CN3CCCC3)cc2)cs1` showed an inhibition of -0.01%.
Compound `CN(CCN)Cc1cccc(-c2cccc(-c3nc4cc(F)ccc4[nH]3)c2)c1` has an inhibition of 1.11%.
`COC(=O)c1sc(-c2ccc(Cl)cc2)cc1N(CCCN1CCC(N2CCCCC2)CC1)S(=O)(=O)c1ccc(C)cc1` gave an inhibition of 23.5%.
`CC(=O)OC[C@H]1O[C@@H](C#Cc2ccccc2)[C@H](OC(C)=O)[C@@H](OC(C)=O)[C@@H]1OC(C)=O` was tested, and the inhibition was 1.22%.
`CCOc1cc(O)c(-c2nc(N)ncc2-c2ccc3c(c2)OCCO3)cc1CC` was tested, and the inhibition was 9.25%.
With `CCOc1cc(Cc2cnc(N)nc2N)cc(OC)c1OC` the inhibition was -1.63%.
Compound `COc1ccc(NS(=O)(=O)c2ccccc2Br)cc1N1CCN(C)CC1` has an inhibition of 0.24%.
In the case of `COc1ccc2ncc(F)c(CCN3CCC(NCc4ccc5c(c4)CCO5)CC3)c2n1`, the inhibition is reported as 16.7%.
`CCC(CO)NCC(O)Cn1c2ccc(Br)cc2c2cc(Br)ccc21` (stereo not given) was tested, and the inhibition was 1.9%.
For `CCN(CC)C(=S)N/N=C1/C(=O)Nc2c(C)cccc21`, the inhibition was 6.57%.
Compound `O=C(Nc1ccc(-c2nc3ccccc3[nH]2)cc1)c1ccc(N2CCCC2)c([N+](=O)[O-])c1` has an inhibition of 0.71%.
`COc1ccc(Cn2ccc3c4c(N)nc(N)nc4ccc32)cc1` was tested, and the inhibition was 97.9%.
Work on `Cc1[nH]c(C)c(-c2ccc(-c3ccccc3)nc2)c(=O)c1Br` yielded an inhibition of -0.2%.
Compound `N#Cc1ccc(CCNc2nccc(-c3cccc(CN4CCNCC4)c3)n2)cc1` has an inhibition of 12.3%.

These compounds were tested against Hexose transporter 1 (Plasmodium falciparum) (UniProt O97467) (assay: ST_JUDE_LEISH: Cytotoxicity at 2uM final concentration against transgenic Leishmania Mexicana promastigotes LmPfHT that are glucose transport deficient and complemented with the Plasmodium falciparum hexose transporter. Activity is measured by DNA content using SYBR green in vitro).
Type: functional
In the case of `COc1ccc(NC(=O)Nc2cccc(-c3cccc(-c4nc5ccccc5[nH]4)c3)c2)cc1`, the inhibition is reported as -0.16%.
Compound `CN(Cc1ccc(C#N)cc1)C1CCN(c2cc(NC(=O)c3cccc(F)c3)ccn2)CC1` has an inhibition of -1.81%.
Compound `CN(C)c1cccc2c1nc(-c1ccco1)n2CC1CCCN1` (stereo not given) has an inhibition of -3.51%.
In the case of `COc1ccc(S(=O)(=O)N(CC(=O)NN=C(C)c2cccs2)c2cc(C)cc(C)c2)cc1OC`, the inhibition is reported as 2.03%.
`CCOc1cc(Br)c(C(C)NC(=O)c2cccc(OC)c2)cc1OCC` (stereo not given) gave an inhibition of 0.03%.
Compound `CC(=O)Nc1ccc(CN(Cc2ccc(C)cc2)Cc2cccc(Oc3ccccc3)c2)cc1` has an inhibition of 3.12%.
Compound `O=C(/C=C/c1ccc(Cl)c(Cl)c1)N1CCC(CCCN2CCC(c3c[nH]c4ccccc34)CC2)CC1` has an inhibition of 51.2%.
`CN1CCN(CC(=O)Nc2cccc(-c3ccc(-c4nc5cc(F)ccc5[nH]4)s3)c2)CC1` showed an inhibition of 7.42%.
Compound `COc1ccc(CNCc2ccc(-c3ccc(CNCCc4ccccc4)cn3)cc2)cn1` has an inhibition of -0.51%.
`Nc1nc(N)c2c(ccc3c2ncn3Cc2ccccc2)n1` was tested, and the inhibition was 13.7%.
For `O=c1cc(NCCCNCc2[nH]c3cc(Cl)ccc3c2Cl)[nH]c2ccccc12`, the inhibition was 3.33%.
`O=C(/C=C/c1ccc(Cl)c(Cl)c1)NCCCCCN1CCCC(CNC(=O)Nc2ccc(Oc3ccccc3)cc2)C1` (stereo not given) showed an inhibition of 0.69%.
In the case of `Nc1c2c(nc3ccc(C(=O)Nc4cc(I)c(O)c(I)c4)cc13)CCCC2`, the inhibition is reported as 1.9%.
Work on `CC1(C)[C@H]2CC[C@@H](CNc3nc(NCCc4c[nH]cn4)nc(Nc4ccc(Oc5ccccc5)cc4)n3)[C@@H]1C2` yielded an inhibition of -1.54%.
With `OC1(c2ccc(Br)cc2)CCN(C2CCN(Cc3ccccc3)CC2)CC1` the inhibition was 6.01%.
`CC(C)c1cc(N)c2cc(NC(=O)COCC(=O)Nc3ccc4nc(C(C)C)cc(N)c4c3)ccc2n1` was tested, and the inhibition was 5.67%.
In the case of `CCCCCCN1CCCN(Cc2cccc(NC(=O)c3cc4ccccc4s3)c2)CC1`, the inhibition is reported as 3.42%.
In the case of `C[C@@H](NC(=O)c1nn(-c2ccc(Cl)cc2)c(=O)c2ccccc12)C(C)(C)C`, the inhibition is reported as 1.12%.
For `CC(=O)Nc1ccc(C(=O)NC2CCN(c3ccnc4cc(Cl)ccc34)CC2)cc1`, the inhibition was 1.09%.
`Cc1[nH]c(C)c(-c2csc3ccccc23)c(=O)c1Cl` gave an inhibition of 5.33%.
With `Cc1ccc(NC(=O)c2ccc(Cl)cc2)cc1-c1ccc(C(=O)Nc2ccncc2)cc1` the inhibition was 1.31%.
For `CCc1cc(Br)c(CNCCCNc2cc(=O)c3ccccc3[nH]2)s1`, the inhibition was -0.52%.
`Nc1nc(N)c2c(ccc3c2ccn3CCCC(F)(F)F)n1` gave an inhibition of 20.3%.
Work on `Cc1[nH]c(C)c(-c2cccc(-c3ccc(OC(F)(F)F)cc3)c2)c(=O)c1Br` yielded an inhibition of 4.46%.
For `O=C(Nc1ccc(C(F)(F)F)cc1)c1ccc(S(=O)(=O)NCC2CCCN(CC3CCCCC3)C2)cc1` (stereo not given), the inhibition was 2.24%.
`N#Cc1ccc(-c2ccc(C(=O)NCCCCN3CCC(c4ccncc4)CC3)cc2)cc1` gave an inhibition of 1.16%.
Work on `N=C(N)Nc1nc(-c2ccc(NC(=N)N3CCC[C@H]3CN3CCCC3)cc2)cs1` yielded an inhibition of -0.2%.
Compound `CN(CCN)Cc1cccc(-c2cccc(-c3nc4cc(F)ccc4[nH]3)c2)c1` has an inhibition of 1.79%.
With `COC(=O)c1sc(-c2ccc(Cl)cc2)cc1N(CCCN1CCC(N2CCCCC2)CC1)S(=O)(=O)c1ccc(C)cc1` the inhibition was 11.2%.
In the case of `CC(=O)OC[C@H]1O[C@@H](C#Cc2ccccc2)[C@H](OC(C)=O)[C@@H](OC(C)=O)[C@@H]1OC(C)=O`, the inhibition is reported as 2.07%.
In the case of `CCOc1cc(O)c(-c2nc(N)ncc2-c2ccc3c(c2)OCCO3)cc1CC`, the inhibition is reported as 11%.
For `CCOc1cc(Cc2cnc(N)nc2N)cc(OC)c1OC`, the inhibition was -0.5%.
For `COc1ccc(NS(=O)(=O)c2ccccc2Br)cc1N1CCN(C)CC1`, the inhibition was -0.27%.
In the case of `COc1ccc2ncc(F)c(CCN3CCC(NCc4ccc5c(c4)CCO5)CC3)c2n1`, the inhibition is reported as 21.4%.
In the case of `CCC(CO)NCC(O)Cn1c2ccc(Br)cc2c2cc(Br)ccc21` (stereo not given), the inhibition is reported as -0.92%.
`CCN(CC)C(=S)N/N=C1/C(=O)Nc2c(C)cccc21` gave an inhibition of 4.85%.
With `O=C(Nc1ccc(-c2nc3ccccc3[nH]2)cc1)c1ccc(N2CCCC2)c([N+](=O)[O-])c1` the inhibition was 2.01%.
Work on `COc1ccc(Cn2ccc3c4c(N)nc(N)nc4ccc32)cc1` yielded an inhibition of 89.3%.
In the case of `Cc1[nH]c(C)c(-c2ccc(-c3ccccc3)nc2)c(=O)c1Br`, the inhibition is reported as 0.36%.
`N#Cc1ccc(CCNc2nccc(-c3cccc(CN4CCNCC4)c3)n2)cc1` was tested, and the inhibition was 12.8%.
